Measurements taken from PubChem BioAssay (NCI).
Compounds without any hit were thinned out: in the full panel of roughly 83,000, 20% have a hit.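 Note: values are percent growth. 100 is the growth of untreated cells, values between 100 and 0 indicate rising inhibition; between -100 and 0 indicates cell death.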 Active and inactive are the calls of the source. Rule for the calls: active = growth percent below 10; inactive = the rest.

Key:
Experiment in all cases: NCI-60 one-dose screen, 48 h (100 = growth as untreated, 0 = no growth, -100 = all killed)
NCI-H23 lung = settings: 10 µM unless noted
NCI-H226 lung = settings: 10 µM unless noted
NCI-H322M lung = settings: 10 µM unless noted
HOP-62 NSCLC = settings: 10 µM unless noted
NCI-H460 lung = settings: 10 µM unless noted
HOP-92 NSCLC = settings: 10 µM unless noted
NCI-H522 lung = settings: 10 µM unless noted
A549/ATCC NSCLC = settings: 10 µM unless noted
786-0 renal = settings: 10 µM unless noted
COLO 205 colon = settings: 10 µM unless noted
DU-145 prostate = settings: 10 µM unless noted
K-562 leukemia = settings: 10 µM unless noted
MALME-3M melanoma = settings: 10 µM unless noted
MDA-MB-231 breast = settings: 10 µM unless noted
RXF 393 renal = settings: 10 µM unless noted
SF-268 CNS = settings: 10 µM unless noted
SF-295 CNS = settings: 10 µM unless noted
SF-539 CNS = settings: 10 µM unless noted
UACC-257 melanoma = settings: 10 µM
M14 melanoma = settings: 10 µM unless noted

Measured: growth

Clc1ccc(-c2csc(N/N=C/c3nc4ccccc4n3C3CC3)n2)cc1
inactive: NCI-H23 lung 98.5% | NCI-H226 lung 91.5% | NCI-H322M lung 98.5% | HOP-62 NSCLC 106% | NCI-H460 lung 105% | HOP-92 NSCLC 105% | NCI-H522 lung 93% | A549/ATCC NSCLC 95.5% | 786-0 renal 109% | COLO 205 colon 104% | DU-145 prostate 113% | K-562 leukemia 107% | MALME-3M melanoma 96.3% | MDA-MB-231 breast 96.7% | RXF 393 renal 107% | SF-268 CNS 94.7% | SF-295 CNS 96.5% | SF-539 CNS 99.4% | UACC-257 melanoma 91% | M14 melanoma 91.9%

O=C(/C=C/c1cn(-c2ccccc2)nc1-c1ccc(Cl)cc1)c1cc2ccccc2oc1=O
inactive: NCI-H23 lung 78.3% | NCI-H226 lung 66.1% | NCI-H322M lung 77.7% | HOP-62 NSCLC 82.4% | NCI-H460 lung 54.6% | HOP-92 NSCLC 79.6% | NCI-H522 lung 71% | A549/ATCC NSCLC 88.7% | 786-0 renal 46% | COLO 205 colon 84.9% | DU-145 prostate 63.7% | K-562 leukemia 58.4% | MALME-3M melanoma 66% | MDA-MB-231 breast 55% | RXF 393 renal 95.7% | SF-268 CNS 90.8% | SF-295 CNS 48% | SF-539 CNS 68.4% | UACC-257 melanoma 93.5% | M14 melanoma 72.8%

CCCCCCNC(=O)Oc1ccc(/C(=C(/C)c2ccc(OC)cc2)c2ccc(OCCN3CCCC3)cc2)cc1
inactive: NCI-H23 lung 78.8% | NCI-H226 lung 96.6% | NCI-H322M lung 86.2% | HOP-62 NSCLC 88.4% | NCI-H460 lung 55.3% | HOP-92 NSCLC 62.8% | NCI-H522 lung 92.2% | A549/ATCC NSCLC 73.3% | 786-0 renal 40.9% | COLO 205 colon 76.2% | DU-145 prostate 91.6% | MDA-MB-231 breast 65.7% | RXF 393 renal 61.9% | SF-268 CNS 83.6% | SF-295 CNS 46.8% | SF-539 CNS 37.7%
active: K-562 leukemia 6.93% | MALME-3M melanoma -13.6% | UACC-257 melanoma 2.85% | M14 melanoma -35.5%

O=C(CCCCCCN1CC(=O)N2[C@@H](c3cccc(Cl)c3)c3[nH]c4ccccc4c3C[C@H]2C1=O)NO
active: RXF 393 renal 9.1%
inactive: NCI-H23 lung 71.3% | NCI-H226 lung 102% | NCI-H322M lung 66.4% | HOP-62 NSCLC 51.9% | NCI-H460 lung 43.1% | HOP-92 NSCLC 44.5% | NCI-H522 lung 19.2% | A549/ATCC NSCLC 79.6% | 786-0 renal 79% | COLO 205 colon 36.9% | DU-145 prostate 46.3% | K-562 leukemia 24% | MALME-3M melanoma 29.1% | MDA-MB-231 breast 39.5% | SF-268 CNS 64.4% | SF-295 CNS 52% | SF-539 CNS 50.6% | UACC-257 melanoma 44% | M14 melanoma 45.6%

COc1ccc(S(=O)(=O)n2cc(C=O)c3ccccc32)c(OC)c1
inactive: NCI-H23 lung 79.4% | NCI-H226 lung 70.6% | NCI-H322M lung 102% | HOP-62 NSCLC 77.9% | NCI-H460 lung 98.5% | HOP-92 NSCLC 43.3% | NCI-H522 lung 97.7% | A549/ATCC NSCLC 93.2% | 786-0 renal 94.2% | COLO 205 colon 108% | DU-145 prostate 103% | K-562 leukemia 14.4% | MALME-3M melanoma 79.7% | MDA-MB-231 breast 95.5% | RXF 393 renal 95.3% | SF-268 CNS 73.6% | SF-295 CNS 99.9% | SF-539 CNS 78.6% | UACC-257 melanoma 82.5% | M14 melanoma 52.8%

COc1ccc(/C=C/C(=O)c2nnn(-c3ccc(C(=O)O)cc3)c2C)cc1OC
inactive: NCI-H23 lung 105% | NCI-H226 lung 100% | NCI-H322M lung 91.3% | HOP-62 NSCLC 107% | NCI-H460 lung 107% | HOP-92 NSCLC 102% | NCI-H522 lung 88.4% | A549/ATCC NSCLC 97.5% | 786-0 renal 98.4% | COLO 205 colon 109% | DU-145 prostate 104% | K-562 leukemia 80.8% | MALME-3M melanoma 95.8% | MDA-MB-231 breast 96.7% | RXF 393 renal 112% | SF-268 CNS 99.4% | SF-295 CNS 103% | SF-539 CNS 91.7% | UACC-257 melanoma 97% | M14 melanoma 92.6%

CC1(C)CC[C@]2(C(=O)O)CC[C@]3(C)C(=CCC4[C@@]5(C)C[C@@H](O)[C@@H]6OC(c7cccc([N+](=O)[O-])c7)OC[C@@]6(C)C5CC[C@]43C)C2C1 (stereo not given in full)
inactive: NCI-H23 lung 73.6% | NCI-H226 lung 77.2% | NCI-H322M lung 41.7% | HOP-62 NSCLC 65.2% | NCI-H460 lung 65.4% | HOP-92 NSCLC 69.1% | NCI-H522 lung 71.8% | A549/ATCC NSCLC 37.1% | 786-0 renal 90.9% | COLO 205 colon 53% | DU-145 prostate 60.1% | K-562 leukemia 44.9% | MALME-3M melanoma 86.7% | MDA-MB-231 breast 82% | RXF 393 renal 85.3% | SF-268 CNS 74.6% | SF-295 CNS 36.8% | SF-539 CNS 83.7% | UACC-257 melanoma 103% | M14 melanoma 72.8%
